Where “and” joins values, the source holds several entries; their conditions need not be identical. Equal values may be shown once. Inconclusive results are not listed. Calls of active or inactive are those of the source. Unless noted, the call rests on the fitted dose curve; in most records, active means well fitted curve in either direction with a large enough effect (not every such curve was filed as active); inconclusive means small, poorly fitted or top-dose-only effect, or another doubt; inactive means flat fitted curve, though single readings scatter.
Legend:
[1] = Stat Signaling Pathway (AID 446); conditions: ME-180 SIE beta-lactamase reporter, IL-6 stimulated, 5 h;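 further: ME-180 cervical cancer cells given 40 pM IL-6 alongside compound; SIE-controlled beta-lactamase reporter measured as 460/530 nm FRET emission ratio; on the % scale 0 is the no-effect control and ±100 the full control effect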
Procedure, shortened: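 ME-180 cells carrying a SIE-driven beta-lactamase reporter are stimulated with 40 pM IL-6 for 5 h at 37C in the presence of compound. The 460/530 nm FRET substrate ratio is read after 2.5 h at RT. Data are normalised to 300 pM IL-6 and to 125 nM JAK inhibitor controls.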

[2] = molecular target: Glucocorticoid receptor (Homo sapiens) (UniProt P04150); assay: GR-GFP Redistribution (AID 450;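 active means compounds whose dose series gives a full or clear partial fitted curve of increased nuclear translocation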; further: potency means the concentration at half of the fitted maximal effect); conditions: U2OS GR-GFP nuclear translocation, laser cytometry, 2 h
[3] = molecular target: Glucocorticoid receptor (Homo sapiens) (UniProt P04150); assay: GR-EFC Redistribution (AID 451; calls by dose curve; further: potency means the concentration at half of the fitted maximal effect); conditions: CHO-K1 GR-EFC translocation, beta-gal luminescence, 2 h
Procedure, shortened: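 CHO-K1 cells expressing nuclear EA and GR-ED fragments of b-gal; compounds titrated up to 46 uM final, 2 h at 37 C. GR nuclear translocation read as complemented b-gal luminescence after 1 h RT detection.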

[4] = molecular target: Mitogen-activated protein kinase 10 (Mus musculus) (UniProt Q61831); assay: JNK3 AlphaScreen Assay (AID 530); conditions: JNK3 lysate, c-Jun phosphorylation; series mostly up to 57.1 µM;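 further: kinase came from lysate of stimulated human HepG2 cells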; further: potency means the concentration at half of the fitted maximal effect
Procedure, shortened: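 qHTS format: compounds tested as titrations against IL-1beta/TNF-alpha-activated HepG2 lysate JNK3 with biotin-GST-cJun substrate and 10 uM ATP at room temperature. Loss of anti-phospho-cJun AlphaScreen signal indicates inhibition.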

[5] = molecular target: 3',5'-cyclic-AMP phosphodiesterase 4B (Homo sapiens) (UniProt Q07343); assay: qHTS Assay for Inhibitors of PDE-IV (AID 607; active means well fitted activation curve with a large enough effect in the main read-out, with a control signal flat, not every such curve was filed as active; further: % of control where 0% means no effect); conditions: HEK293 ACTOne CNG channel cells, membrane potential fluorescence; series mostly up to 22.9 µM
Procedure, shortened: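 HEK293 ACTOne cells with CNG channel (1000/well), endogenous PDE4; membrane potential dye, compounds up to 22.9 uM final. Fluorescence Ex 535/Em 590; RO 20-1724 (100 uM final) as reference.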

Glucocorticoid receptor (Homo sapiens), sequence (P04150 whole entry, looked up, the tested form may be a part): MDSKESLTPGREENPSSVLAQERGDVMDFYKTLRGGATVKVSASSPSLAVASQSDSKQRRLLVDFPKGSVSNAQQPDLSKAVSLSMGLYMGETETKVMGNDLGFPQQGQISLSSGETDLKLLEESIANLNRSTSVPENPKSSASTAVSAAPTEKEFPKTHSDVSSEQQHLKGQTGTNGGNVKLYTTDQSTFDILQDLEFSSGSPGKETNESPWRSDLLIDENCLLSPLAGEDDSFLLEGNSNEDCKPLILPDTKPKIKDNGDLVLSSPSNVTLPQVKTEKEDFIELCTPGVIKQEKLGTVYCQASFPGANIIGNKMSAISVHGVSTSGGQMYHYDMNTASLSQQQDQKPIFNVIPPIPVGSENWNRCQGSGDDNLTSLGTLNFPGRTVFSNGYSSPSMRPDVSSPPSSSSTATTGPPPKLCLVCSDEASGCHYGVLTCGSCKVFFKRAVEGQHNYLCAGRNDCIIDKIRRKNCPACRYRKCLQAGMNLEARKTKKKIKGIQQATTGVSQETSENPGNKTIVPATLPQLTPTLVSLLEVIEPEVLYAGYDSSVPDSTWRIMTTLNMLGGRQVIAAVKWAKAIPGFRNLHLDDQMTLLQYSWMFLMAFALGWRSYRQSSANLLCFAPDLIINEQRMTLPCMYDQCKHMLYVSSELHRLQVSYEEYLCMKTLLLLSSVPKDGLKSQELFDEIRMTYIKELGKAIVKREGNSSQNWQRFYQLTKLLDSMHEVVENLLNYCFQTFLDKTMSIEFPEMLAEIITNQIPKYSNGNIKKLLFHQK
3',5'-cyclic-AMP phosphodiesterase 4B (Homo sapiens), sequence (Q07343 whole entry, looked up): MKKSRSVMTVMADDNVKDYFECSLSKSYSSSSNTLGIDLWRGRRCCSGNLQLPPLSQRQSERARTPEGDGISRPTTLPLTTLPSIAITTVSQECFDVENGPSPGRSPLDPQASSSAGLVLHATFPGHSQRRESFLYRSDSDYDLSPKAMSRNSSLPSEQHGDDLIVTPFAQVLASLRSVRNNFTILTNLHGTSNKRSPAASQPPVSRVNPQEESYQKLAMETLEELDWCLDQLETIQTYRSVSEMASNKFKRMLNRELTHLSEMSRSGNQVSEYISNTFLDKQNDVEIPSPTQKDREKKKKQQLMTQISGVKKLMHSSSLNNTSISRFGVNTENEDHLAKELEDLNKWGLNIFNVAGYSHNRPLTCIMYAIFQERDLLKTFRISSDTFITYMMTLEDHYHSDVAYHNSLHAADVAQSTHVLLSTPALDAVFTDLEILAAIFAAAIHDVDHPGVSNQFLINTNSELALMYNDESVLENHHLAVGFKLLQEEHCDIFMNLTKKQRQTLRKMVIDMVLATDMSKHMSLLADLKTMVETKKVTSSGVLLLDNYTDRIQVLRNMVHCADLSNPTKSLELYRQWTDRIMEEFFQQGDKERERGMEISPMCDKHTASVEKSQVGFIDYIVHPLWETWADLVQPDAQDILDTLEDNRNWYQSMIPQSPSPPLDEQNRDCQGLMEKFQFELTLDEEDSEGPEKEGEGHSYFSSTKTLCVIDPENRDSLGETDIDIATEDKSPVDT

CN(C)C(N)=NCCC[C@H](N)C(=O)O
inactive: activity, negative = inhibition ([1]; at 38 µM (top of the series)) -11.7% | Potency [2] > 46 µM | Potency [3] > 46 µM | Potency [4]

CN1[C@@H](CC(=O)c2ccccc2)CCC[C@H]1C[C@H](O)c1ccccc1
inactive: activity, negative = inhibition ([1]; at 17.2 µM (top of the series)) 5.71%

NCCSSCCN
inactive: activity, negative = inhibition ([1]; at 7.69 µM (top of the series)) -10% | activity, negative = inhibition ([1]; at 38 µM (top of the series)) -21.5% | Potency [2] > 46 µM | Potency [3] > 46 µM and > 9.22 µM | Potency [4]

Cc1c(N)c(=O)n(-c2ccccc2)n1C
inactive: activity, negative = inhibition ([1]; at 17.2 µM (top of the series)) 3.23% | Potency [2] > 20.6 µM | Potency [3] > 20.6 µM | Potency [4]

CN1[C@@H]2CC[C@H]1CC(OC(c1ccccc1)c1ccccc1)C2 (some centres undefined)
inactive: activity, negative = inhibition ([1]; at 7.69 µM (top of the series)) 0.0599% | activity, negative = inhibition ([1]; at 38 µM (top of the series)) -14.8% | Potency [2] > 46 µM | Potency [3] > 46 µM and > 9.22 µM | Potency [4] | outcome [5]

Nc1ccc(C(=O)O)c(O)c1
inactive: activity, negative = inhibition ([1]; at 17.2 µM (top of the series)) 7.35% and -0.89% | Potency [2] > 20.6 µM

N#C/C(=C\c1ccc(O)c(O)c1)C(=O)NCc1ccccc1
inactive: activity, negative = inhibition ([1]; at 38 µM (top of the series)) -18.4% | Potency [2] > 46 µM | Potency [3] > 46 µM | Potency [4]

N#C/C(=C\c1ccc(O)c(O)c1)C(=O)NCCCc1ccccc1
active: Potency [4] 10 µM
inactive: activity, negative = inhibition ([1]; at 17.2 µM (top of the series)) -22.9% | activity, negative = inhibition ([1]; at 38 µM (top of the series)) -10.2% | Potency [2] > 46 µM and > 20.6 µM | Potency [3] > 46 µM | outcome [5]

O=C(O)c1ccccc1Nc1cccc(C(F)(F)F)c1
inactive: activity, negative = inhibition ([1]; at 17.2 µM (top of the series)) -14.4% and -17.3% | Potency [2] > 20.6 µM | Potency [3] > 20.6 µM | Potency [4]

CN1CCc2cc(NC(=O)Nc3cccnc3)ccc21
inactive: activity, negative = inhibition ([1]; at 38 µM (top of the series)) 4.31% | Potency [2] > 46 µM | Potency [3] > 46 µM | Potency [4]

O=C(O)Cc1ccc(-c2ccccc2)cc1
inactive: activity, negative = inhibition ([1]; at 17.2 µM (top of the series)) -10.3% and 7.71% | Potency [2] > 20.6 µM | Potency [3] > 20.6 µM | Potency [4]

O=C(O)c1cc(=O)c2c(Cl)cc(Cl)cc2[nH]1
inactive: activity, negative = inhibition ([1]; at 38 µM (top of the series)) 15.7% | Potency [2] > 46 µM | Potency [3] > 46 µM

N[C@H](CCCP(=O)(O)O)C(=O)O
inactive: activity, negative = inhibition ([1]; at 38 µM (top of the series)) 14.7% | Potency [2] > 46 µM | Potency [3] > 46 µM | Potency [4]

CN1CCc2ccccc2Cc2[nH]c3ccccc3c2CC1
inactive: activity, negative = inhibition ([1]; at 38 µM (top of the series)) -13.2% | Potency [2] > 46 µM | Potency [3] > 46 µM | Potency [4]

COc1ccccc1N1CCN(CCCCNS(=O)(=O)c2cccc3c(N(C)C)cccc23)CC1
inactive: activity, negative = inhibition ([1]; at 38 µM (top of the series)) -7.18% | Potency [2] > 46 µM | Potency [3] > 46 µM

Clc1ccc(N2CCN(Cc3c[nH]c4ncccc34)CC2)cc1
inactive: activity, negative = inhibition ([1]; at 38 µM (top of the series)) -44.5% | Potency [2] > 46 µM | Potency [3] > 46 µM

CC1(C)CCC=[N+]1[O-]
inactive: activity, negative = inhibition ([1]; at 38 µM (top of the series)) 4.29% | Potency [2] > 46 µM | Potency [3] > 46 µM | Potency [4]

OC[C@H]1O[C@@H](n2cnc3c(Nc4ccccc4)ncnc32)[C@H](O)[C@@H]1O
inactive: activity, negative = inhibition ([1]; at 17.2 µM (top of the series)) 17.7% | Potency [2] > 20.6 µM

Nc1nc(Cl)nc2c1ncn2[C@@H]1O[C@H](CO)[C@@H](O)[C@H]1O
inactive: activity, negative = inhibition ([1]; at 17.2 µM (top of the series)) 24.3% | Potency [2] > 20.6 µM

COc1ccc(/C=C/C(=O)Nc2ccccc2C(=O)O)cc1OC
inactive: activity, negative = inhibition ([1]; at 17.2 µM (top of the series)) -24.7% | Potency [2] > 20.6 µM

CC(C)(C=O)Cc1cc(C(C)(C)C)c(O)c(C(C)(C)C)c1
inactive: activity, negative = inhibition ([1]; at 38 µM (top of the series)) -12.1% | Potency [2] > 46 µM | Potency [3] > 46 µM | Potency [4]

CN(C)c1nc(N)c(C(=O)N=C(N)N)nc1Cl
inactive: activity, negative = inhibition ([1]; at 38 µM (top of the series)) 19% | Potency [2] > 46 µM | Potency [3] > 46 µM

Cc1nc2sccn2c(=O)c1CCN1CCC(=C(c2ccccc2)c2ccc(F)cc2)CC1
inactive: activity, negative = inhibition ([1]; at 17.2 µM (top of the series)) -13.7% | activity, negative = inhibition ([1]; at 38 µM (top of the series)) 13.4% | Potency [2] > 46 µM and > 20.6 µM | Potency [3] > 46 µM | Potency [4]

Cn1c(=O)c2[nH]c(-c3ccccc3)nc2n(C)c1=O
inactive: activity, negative = inhibition ([1]; at 38 µM (top of the series)) -0.0891% | Potency [2] > 46 µM | Potency [3] > 46 µM | Potency [4]

O=c1[nH]c2ccccc2n1CCCN1CCN(C(c2ccccc2)c2ccccc2)CC1
inactive: activity, negative = inhibition ([1]; at 17.2 µM (top of the series)) -2.06% | Potency [2] > 46 µM and > 20.6 µM | Potency [3] > 46 µM

CCOc1ccc2nc(S(N)(=O)=O)sc2c1
inactive: activity, negative = inhibition ([1]; at 17.2 µM (top of the series)) 12.3% | Potency [2] > 20.6 µM

O=c1[nH]c2cc(Cl)c(Cl)cc2[nH]c1=O
inactive: activity, negative = inhibition ([1]; at 38 µM (top of the series)) -0.584% | Potency [2] > 46 µM | Potency [3] > 46 µM

NCCCCC(=O)O
inactive: activity, negative = inhibition ([1]; at 38 µM (top of the series)) 0.307% | Potency [2] > 46 µM | Potency [3] > 46 µM | Potency [4]

Source: PubChem BioAssay (NCATS)
